High-throughput results as filed in PubChem BioAssay.
The list is not random: actives were taken first. Their share in the collection is about 4%.
Mtb bLac sens – beta-lactam sensitization of Mtb H37Rv | AID 434955 | M. tuberculosis H37Rv growth with meropenem, percent inhibition | 0.27% of 330,000 active | inhibition, % at 25 µM; call rule not given here;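 note: growth measured after seven days incubation then overnight dye step; 0% = bacteria only wells and 100% = bacteria with antibiotic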
CCHF vOTU inh – blocks the CCHF virus ovarian tumor domain protease | CCHFV vOTU protease, Pep-AMC fluorescence | inhibition, % at 11.5 µM | 0.55% of 370,000 active | AID 651958; note: 0% = vehicle wells with enzyme and 100% = no enzyme wells
MazF activator – MazEF (E. coli) toxin RNase activation; AID 504720; P0AE70; 0.32% of 350,000 active; activation, % at 20 µM; FAM/BHQ RNA-DNA oligo cleavage fluorescence, 5 h; in the data active = activation above about 50%
Target sequence (P0AE70 whole entry, looked up): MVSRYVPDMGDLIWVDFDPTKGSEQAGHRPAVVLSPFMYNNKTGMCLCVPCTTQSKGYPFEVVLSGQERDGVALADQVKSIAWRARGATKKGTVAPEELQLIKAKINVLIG
GDH-TPI counter-1 – inhibits GDH-TPI coupling enzymes, artifact for Mtb FBA screen. GDH-TPI coupled enzyme counterscreen, NADH absorbance. inhibition, % at 4.8 µM. 1.2% of 360,000 active. AID 588335;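 note: 0% = DMSO wells and 100% = wells lacking the enzyme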
FBA Mtb inh – Mtb fructose-bisphosphate aldolase inhibition | P9WQA3 | 2.3% of 360,000 active | purified M. tuberculosis FBA, fluorescence read-out | inhibition, % at 1 µM; in the data active = inhibition above about 27%;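 note: 0% = vehicle and 100% = reference inhibitor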
Target sequence (P9WQA3 whole entry, looked up): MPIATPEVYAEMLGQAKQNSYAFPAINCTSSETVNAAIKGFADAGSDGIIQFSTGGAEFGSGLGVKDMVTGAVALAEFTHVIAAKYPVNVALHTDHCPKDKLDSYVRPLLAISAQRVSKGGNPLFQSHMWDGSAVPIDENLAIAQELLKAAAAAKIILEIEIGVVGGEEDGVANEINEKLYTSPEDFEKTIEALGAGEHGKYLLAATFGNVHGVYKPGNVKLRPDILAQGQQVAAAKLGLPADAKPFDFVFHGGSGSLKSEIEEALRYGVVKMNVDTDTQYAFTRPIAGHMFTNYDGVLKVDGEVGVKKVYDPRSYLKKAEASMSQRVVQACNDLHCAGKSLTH
Mtb FBA inh conf – Mtb FBA inhibition, confirmed. shares compounds with FBA Mtb inh. AID 651616. inhibition, % at 1 µM. purified M. tuberculosis FBA, fluorescence read-out. 78% of 5,600 active; in the data active = inhibition above about 27%;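 note: 0% = vehicle wells and 100% = reference inhibitor wells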
GDH-TPI counter-2 – GDH-TPI inhibition counter-screen for FBA inhibitors. shares compounds with FBA Mtb inh. GDH-TPI coupled enzyme counterscreen, fluorescence. inhibition, % at 1 µM. 81% of 5,600 active; in the data active = inhibition above about 10%
GDH-TPI dose – GDH-TPI dose response counter-screen for Mtb FBA; 79% of 170 active; IC50, µM; GDH-TPI coupled enzyme assay, fluorescence, artifact counterscreen; shares compounds with FBA Mtb inh; call rule not given here
Starred values were filed as active, the others as inactive; x = not tested or not shown; + = active, no number. Cut-off read from the data, not from the text of the source, unless noted: active = inhibition above about 30%; inactive = the rest.

SMILES	Mtb bLac sens	CCHF vOTU inh	MazF activator	GDH-TPI counter-1	FBA Mtb inh	Mtb FBA inh conf	GDH-TPI counter-2	others
Cc1cc(=O)oc2cc(OCCc3ccccc3)ccc12	2	-33	10	7	68*	11	-3	GDH-TPI dose=2.5*
Cc1nn2c3ccccc3n(CCN3CCCCC3)c2nc1=O	-1	-9	4	7	32*	154*	102*
Oc1ccccc1C=NN1CCN(Cc2ccccc2)CC1	x	3	x	x	x	x	x
CCOC(=O)c1ccc2ncc(C(=O)OCC)c(NCc3ccco3)c2c1	62	-41	-1	18	62*	8	1
O=C(Nc1nc2ncccn2c1-c1ccc(F)cc1)c1ccc(F)cc1	x	-12	x	x	x	x	x
Nc1c(C(=O)NC2CCCC2)c2nc3ccccc3nc2n1CC1CCCO1 (stereo not given)	69	-27	13	20	47*	+	+
Cc1oc2cc([N+](=O)[O-])c(O)c([N+](=O)[O-])c2c1C(=O)c1ccc(Cl)cc1	-4	13	-7	31*	72*	14	13*
COc1cccc(/C=C/C(=O)OCC(=O)Nc2cccc(S(=O)(=O)NC3=NCCCCC3)c2)c1	4	6	-1	0	36*	0	-10
O=C(CN1CCCC1)Nc1c2c(nc3ccccc13)N(Cc1ccccc1)CC2	3	-24	-1	9	31*	46*	34*
COc1ccc2cc3cc(C(=O)N4CCN(C5CCCCC5)CC4)oc3nc2c1	0	x	-19	9	50*	23	5	GDH-TPI dose=1.7*
O=C(c1ccc2c(c1)OCO2)N1CCC(Oc2cccnc2)CC1	x	-2	x	x	x	x	x
O=c1nc2ccccn2c2ccc(S(=O)(=O)N3CCCCC3)cc12	0	-85	5	11	99*	111*	85*
O=c1c2ccccc2nc(-c2ccccc2)n1-c1ccccc1	0	-4	11	13	2	x	x
CCOC(=O)c1nn(-c2ccc(Cl)cc2)c2nc(CC)c(C#N)c(=O)n12	8	-4	2	21	37*	1	1
CN1c2ccccc2Oc2nnc(N3CCN(Cc4ccccc4)CC3)cc21	5	-73	-3	6	57*	87*	82*
COC(=O)C1=C(N)Oc2cc(C)n(CC3CCCO3)c(=O)c2C1c1ccccc1OC (stereo not given)	1	0	1	5	2	x	x
CCCCNC(=O)Nc1nnc(-c2ccc(OCC)cc2)o1	98	-9	1	-8	29*	70*	41*
Nc1nnc(-c2ccncc2)s1	4	-23	4	9	52*	5	-1
CN(C)[C@H]1CCN(c2cccc3c2S(=O)(=O)N2CC[C@@H](C2)O3)C1	x	-3	x	x	x	x	x
COC(=O)C1CN(Cc2ccc(F)cc2)CCS(=O)(=O)N1Cc1ccc(OC)cc1 (stereo not given)	x	22	x	x	x	x	x
CCN1CCN(c2nc3c(C)cccn3c(=O)c2/C=C(\C#N)C(=O)NC)CC1	0	-39	11	7	30*	32*	20*
Cc1c(C(=O)OCC(=O)NCCN2C(=O)CSC2=O)oc2c1ccc1ccccc12	4	-24	-4	12	63*	160*	134*
O=C(N=Nc1c(O)[nH]c2ccc([N+](=O)[O-])cc12)c1ccccc1[N+](=O)[O-]	-9	21	9	27	-8	x	x
COc1ccc([N+](=O)[O-])cc1NS(=O)(=O)c1ccc(C)cc1	-3	-1	0	5	0	x	x
COc1ccc(-c2nc3nc(C)cc(C)n3n2)cc1	-9	15	0	-11	57*	49*	38*
SMILES	Mtb bLac sens	CCHF vOTU inh	MazF activator	GDH-TPI counter-1	FBA Mtb inh	Mtb FBA inh conf	GDH-TPI counter-2	others
CCOc1cc(-c2cc(-c3ccc(N)cc3)nc(N)c2C#N)ccc1O	65	-2	9	29	29*	52*	45*
O=C(Oc1ccc2ccc(=O)oc2c1)c1ccccc1	42	-279	1	14	63*	50*	41*
CC(=O)OC1(C(C)=O)CCC2C3CC(Cl)C4=CC(=O)CCC4(C)C3CCC21C (stereo not given)	x	4	1	6	3	x	x
COC(=O)C1=C(C)N(Cc2ccccc2C(F)(F)F)C(=NCc2ccccc2)NC1c1cccc(F)c1 (stereo not given)	x	15	x	x	x	x	x
COc1ccc(CN(CCN2CCOCC2)C(=O)c2ccc(F)cc2Cl)cc1OC	x	0	x	x	x	x	x
C=CCN1C(=O)[C@H](CC(=O)N2CCN(C(=O)c3ccco3)CC2)[C@@]2(C(=O)OCC)CCCC=C12	x	-3	x	x	x	x	x
COc1cccc2[nH]c(C(=O)NN)c(N)c12	-4	0	3	14	6	x	x
CNc1nc(-c2cccs2)cc(C(F)(F)F)c1C#N	2	-41	-5	-2	58*	78*	54*
CCCCc1cc(=O)oc2cc(OCC(=O)N3CCC(C(N)=O)CC3)ccc12	-6	-3	6	6	24	x	x
CCOCCCNC(=O)c1cc2c(=O)[nH]c3ccccc3c2s1	0	-32	6	11	71*	+	+
CC(=O)c1cc(-c2ccc3nonc3c2)c(=O)n2c1CCC2	x	4	x	x	x	x	x
Cc1ccc(CNC(=O)c2ccccc2N)cc1	6	-29	-5	-10	60*	80*	60*
C/C(=C/c1nc(N)n(Cc2ccccc2)c1Cc1ccccc1)Cn1[nH]c(=O)n(-c2ccccc2)c1=O	x	10	x	x	x	x	x
C=CCN1C(C(=O)OC)CN(Cc2cn(Cc3ccc(F)cc3)nn2)CCS1(=O)=O (stereo not given)	x	-5	x	x	x	x	x
CC(=O)N1CCc2cc(S(=O)(=O)NCCC(=O)N3CCc4ccccc4C3)ccc21	2	x	9	3	-2	x	x
CCOCCCNC(=S)NCCCNc1nc2c(C)cc(C)cc2cc1C#N	x	-14	-14	6	38*	+	147*
Cc1ccsc1-c1nc(-c2ccccc2)c(-c2ccccc2)[nH]1	-4	-12	9	17	29*	91*	74*
CCN(CC)c1ccc(C(=O)OCc2cc(=O)oc3cc(O)ccc23)cc1	4	4	2	32*	72*	-4	-2
